Sampled rows, rich in hits. Any-hit rate of the full collection: about 2.6%.
eIF4H inh – inhibitors of RNA binding by human eIF4H; actives 0.94% (n = 290,000); AID 2012; eIF4H fluorescence polarization binding assay; inhibition, % at 35 µM;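 also: calls also rest on retests at 20 µM and on dose response follow-up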
CRFBP-R2 block – blocks CRF-induced signaling of the CRF-BP/CRF-R2 complex; HEK293 CRF-R2/CRF-BP, CRF-induced calcium fluorescence; inhibition, % at 11.8 µM; actives 0.59% (n = 350,000);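 active = inhibition of the ligand-induced calcium signal above about 50% at the single tested concentration, limit read from the data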
PABP FP inh – PABP-poly(A) binding inhibition. P11940. PABP-poly(A) RNA binding, fluorescence polarization. inhibition, % at 35 µM. actives 1% (n = 290,000);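 also: calls also rest on retests at 20 µM and on dose response follow-up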
Target sequence (P11940 whole entry, looked up): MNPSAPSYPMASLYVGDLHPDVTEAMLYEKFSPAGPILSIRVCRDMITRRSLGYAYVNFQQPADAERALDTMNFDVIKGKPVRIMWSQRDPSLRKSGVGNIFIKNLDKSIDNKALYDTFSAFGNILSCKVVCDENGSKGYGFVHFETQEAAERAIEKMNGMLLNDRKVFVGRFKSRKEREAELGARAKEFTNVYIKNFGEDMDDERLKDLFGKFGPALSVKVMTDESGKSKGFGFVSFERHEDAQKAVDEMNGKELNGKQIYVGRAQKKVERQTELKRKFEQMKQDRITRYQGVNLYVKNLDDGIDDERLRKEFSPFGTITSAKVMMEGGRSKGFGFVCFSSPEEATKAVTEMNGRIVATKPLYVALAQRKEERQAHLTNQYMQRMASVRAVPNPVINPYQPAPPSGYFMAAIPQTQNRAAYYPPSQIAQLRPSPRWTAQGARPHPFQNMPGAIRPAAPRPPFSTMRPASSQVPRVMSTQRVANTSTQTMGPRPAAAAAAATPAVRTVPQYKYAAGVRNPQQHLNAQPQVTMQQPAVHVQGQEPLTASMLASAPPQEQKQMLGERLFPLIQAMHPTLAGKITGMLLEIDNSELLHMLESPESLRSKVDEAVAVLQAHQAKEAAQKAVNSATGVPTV
PHOSPHO1 inh – blocks human PHOSPHO1 phosphatase activity; recombinant PHOSPHO1, absorbance phosphatase assay; inhibition, % at 13.3 µM; actives 1.1% (n = 290,000); in the data active = inhibition above about 60%
PABP1 MLLE inh – blocks PAM2 peptide binding to the PABP1 MLLE domain. GST-MLLE / FITC-PAM2 fluorescence polarization. actives 0.36% (n = 360,000). P11940. inhibition, % at 20 µM; in the data active = inhibition above about 35%, passing the limit was not always enough;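 also: plate controls were DMSO wells with GST-MLLE for no effect and wells lacking GST-MLLE protein for full effect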
The depositor's hits bear a star; ? = inconclusive; nt = not tested or not shown; + = active, no number. Unless noted, no rule for the calls is given here.

SMILES	eIF4H inh	CRFBP-R2 block	PABP FP inh	PHOSPHO1 inh	PABP1 MLLE inh
CCn1cc(C(=O)OCC(=O)NCc2ccccc2Cl)c(=O)c2ccc(C)nc21	24.6	-2.2	2.1	-5.9	-11.3
COc1ccc(/C=C(/CC(=O)NCc2ccc(Cl)cc2)c2nc3ccccc3s2)cc1	+	-7.3	72.3	9.5	-9.4
Nc1cc(OC(=O)c2ccc(F)cc2)nn1S(=O)(=O)c1ccc(F)cc1	0.9	2.5	0.0	-15.8	-12.4
Cn1c2c(sc1=O)CCC2	nt	7.0	nt	nt	16.3
Cc1ccc(/C=C/C(=O)c2ccccc(=O)c2O)cc1C	66.1*	-67.9	+	-0.3	-9.7
Oc1cc(NCCc2cccnc2)cc2cccnc12	nt	10.7	nt	nt	50.0*
CC1S/C(=C(\C#N)C(=O)NCc2ccco2)N(c2ccc(F)cc2)C1=O (centres undefined)	110.1*	3.0	108.3*	-13.6	-1.6
COC(=O)CSc1nn(-c2ccc(F)cc2)c(=S)s1	-6.2	51.2*	-14.2	24.1	-6.8
CC1Cc2ccccc2N1C(=O)CSc1nnnn1C(C)C (centres undefined)	-5.4	13.1	-1.7	62.3*	7.4
Cc1[nH]nc(SCC(=O)NCc2ccccc2)c1[N+](=O)[O-]	-1.2	18.2	-1.6	-4.0	2.1
COC(=O)c1ccccc1NC(=O)CCCOc1cc(=O)n(C)c2ccccc12	nt	nt	nt	nt	0.1
N#Cc1cccc(C(c2nnnn2C2CCCC2)N2CCCCCC2)c1 (centres undefined)	-6.3	53.2*	11.5	62.3*	2.9
Cc1cc(O)ccc1Nc1cc(-c2cccc(N(C)C)c2)ncn1	nt	nt	nt	nt	-0.6
CN(C)c1ccc(/C=N/N(CCC(=O)NC(C)(C)C)C2=NS(=O)(=O)c3ccccc32)cc1	7.0	1.8	7.6	28.3	-43.4
CC(C)(C)NC(=O)/C(=C\c1ccccc1F)NC(=O)c1ccc([N+](=O)[O-])cc1	3.0	-23.3	4.2	-2.0	9.1
CCCCCCN1CCN(C2CN(C3CCCCC3)S(=O)(=O)C2)CC1 (centres undefined)	nt	nt	nt	nt	7.2
Cc1cn([C@H]2C[C@H](O)[C@@H](/C=C/C(=O)NCCC(C)C)O2)c(=O)[nH]c1=O	nt	nt	nt	nt	11.2
Cc1ccc(SC(=O)c2c(C)noc2-c2cc(C)on2)cc1	-5.6	-8.9	2.7	17.7	41.4*
C(=C\c1ccccc1)/CSc1nnc(-c2ccncc2)n1Cc1ccco1	4.5	39.2	15.7	64.1*	-40.0
O=C(Nc1ccc2c(c1)OCCO2)C1CCN(C(=O)c2ccc([N+](=O)[O-])cc2)CC1	4.1	2.4	-12.1	66.2*	4.6
Cn1c(=S)n(/N=C/c2ccc3c(c2)OCO3)c2ccccc21	7.0	3.2	-3.4	46.6	-130.2
CCOC(=O)c1sc2nc3n(c(=O)c2c1C)CCC(C)CC3 (centres undefined)	0.7	4.5	-6.5	78.3*	24.1
C/C(=N\NC(=O)c1cccc(N/N=C(\C)c2ccco2)c1)c1ccco1	90.2*	1.5	+	16.5	-18.7
COc1cccc(Oc2ccc(OC)cc2C(=O)O)c1	0.8	74.1*	9.4	24.6	1.0
Cc1ccccc1C(=O)N(C)[C@H]1C[C@H]2c3[nH]c4ccccc4c3CCN2C[C@H]1[C@H](C)O	nt	nt	nt	nt	-2.1
SMILES	eIF4H inh	CRFBP-R2 block	PABP FP inh	PHOSPHO1 inh	PABP1 MLLE inh
NC(=O)C1(NC2CCCCC2)CCN(Cc2ccccc2)CC1	nt	-1.5	nt	nt	-0.2
CN(C)c1ccc(NC(=O)CSc2nnc(-c3ccco3)c(-c3ccco3)n2)cc1	93.0*	4.7	44.3*	-28.4	25.4
CC(=O)c1ccc(NC(=O)COC(=O)c2ccccc2Sc2ccccc2C#N)cc1	-14.0	6.6	-22.1	-6.2	14.4
CNc1cc(-c2cc(OC)ccc2OC)ncn1	nt	nt	nt	nt	0.6
CCc1nc2ccc(C(=O)NCc3ccccc3OC)cn2c1N(C)Cc1ccc(OC)cc1	nt	nt	nt	nt	4.9
CN(C)c1ccc(Nc2nc(-c3cccnc3)cs2)cc1	-9.1	3.6	-5.4	81.4*	-44.0
O=c1c2ccccc2c(C=NCc2ccccn2)c(O)n1-c1ccccc1	90.2*	-5.0	3.8*	7.1	-12.7
CSCCC(NS(=O)(=O)Cc1ccccc1)C(=O)NNc1ccccc1 (centres undefined)	nt	nt	nt	nt	-8.4
C/C(=N\Nc1ccc(Cl)cc1)c1ccccn1	0.5	15.7	1.4	94.5*	-0.7
Nc1cccc(-c2c[nH]c3ncc(-c4cccnc4)cc23)c1	nt	-14.6	nt	nt	1.0
C/C(=N\NC(=O)c1ccccc1F)c1cccc(NC(=O)c2ccc(C)cc2)c1	1.1	-5.1	3.1	31.3	-2.0
CCOc1cc2[nH]c(=S)n(C(C)C)c(=O)c2cc1OCC	4.4	-37.1	-4.1	71.3*	-35.3
CCOC(=O)Nc1ccc2nc(-c3cscn3)[nH]c2c1	nt	-11.8	nt	nt	9.9
CC(=O)c1cccc(NC(=O)CCc2nc3sc4c(c3c(=O)[nH]2)CCCC4)c1	nt	-6.5	nt	nt	-34.3
O=c1[nH]c2ccc(NC(=S)Nc3ccccc3Cl)cc2[nH]1	-3.7	-20.5	10.5	30.5	37.9*
CCN1C(=O)[C@@H]2[C@@H]3CN(S(=O)(=O)c4ccc(C)cc4)[C@@H](c4ccccc4Cl)[C@@H]3C(=O)C[C@@H]2C1=O	nt	nt	nt	nt	8.5
COc1ccccc1CNC(=O)COC(=O)c1cc(C)nc2ccccc12	nt	9.0	nt	nt	6.8
Cc1noc(C)c1COC(=O)c1cccc(S(=O)(=O)N2c3ccccc3CC2C)c1 (centres undefined)	-5.3	55.5*	-10.9	7.6	2.5
COc1cc(NC(=S)NC(=O)c2ccc(C)cc2C)ccc1NC(=O)c1cccs1	-1.7	-5.8	3.1	61.9*	25.0
Cc1nc2sccn2c(=O)c1S(=O)(=O)N1CCN(c2ccccc2F)CC1	nt	nt	nt	nt	-1.3
COCCCNC(=O)C1C2C=CC3(CN(Cc4ccc(C)cc4)C(=O)C13)O2 (centres undefined)	-7.4	-5.4	6.6	60.1*	-6.6
O=C(Nc1cccc(Cl)c1)c1csc([C@H]2C[C@H](O)[C@@H](CO)O2)n1	nt	nt	nt	nt	10.9
O=C(O)c1cc(O)c2c(c1)C(=O)c1cc(O)cc(O)c1C2=O	90.1*	8.1	75.7*	-0.2	-9.4
O=C(COc1cc(Cl)ccc1Cl)N1CCNC1=O	nt	50.6*	nt	nt	9.5
CCCc1nc2ccc(C)cn2c1Cc1ccccc1C(F)(F)F	nt	nt	nt	nt	3.1
SMILES	eIF4H inh	CRFBP-R2 block	PABP FP inh	PHOSPHO1 inh	PABP1 MLLE inh
CC(C)OC(=O)c1nn2c(C(F)(F)F)cc(-c3ccc(Br)o3)nc2c1Br	44.4*	-14.7	72.3*	25.3	26.4
O=C(/C=C/c1ccc(F)cc1)c1cc(Br)ccc1O	-6.2	-14.2	4.4	24.0	0.3
CC1(C)CC(=O)C=C(Nc2cccc(F)c2)C1	-13.0	-2.5	-7.4	32.6	8.9
CCN(CC)c1ccc(C=C(c2nnnn2-c2ccc(C)cc2)c2nnnn2-c2ccc(C)cc2)cc1	53.3*	-17.9	-20.4	-9.0	-71.3
OC(C#CCN1CCCCCC1)(c1ccccc1)c1cccnc1 (centres undefined)	-0.9	117.2*	3.6	27.3	-10.4
C/C(=N\NC(=S)NCCc1ccccc1)c1cccc(Br)c1	-9.2	-12.2	-5.6	34.2	39.5*
Cc1cc(SCC(=O)c2ccc(Cl)cc2)nc(=O)[nH]1	nt	81.1*	nt	12.6	-7.0
Cc1c(C(=O)NN2CCN(C)CC2)cccc1[N+](=O)[O-]	-0.1	11.6	10.2	60.5*	-8.0

Source: PubChem BioAssay (Sanford-Burnham Center for Chemical Genomics)
